High-throughput results: PubChem BioAssay, several laboratories
Compounds with a hit are over-represented: about 1.7% of the library has one in this group of screens.
CCHFV vOTU inh = CCHFV vOTU protease inhibition; Pep-AMC fluorescence; AID 651958; inhibition, % at 11.5 µM; 370,000 compounds, 0.55% hits; in the data active means inhibition above about 30%; further: 0% = vehicle wells with enzyme and 100% = no enzyme wells
PfHsp40 rescue = rescue of PfHsp40-mediated yeast toxicity | S. cerevisiae expressing PfHsp40, growth rescue, ATP luminescence | growth rescue, % at 12.5 µM | 340,000 compounds, 0.68% hits | AID 504582; in the data active means growth rescue above about 28%, passing the limit was not always enough;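 further: yeast W303a lacking pdr1 and pdr3 grown in galactose medium; growth measured after three days at 30 °C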
ugtP null kill = growth inhibition of S. aureus ugtP deletion strain; S. aureus RN4220 ugtP deletion, OD600 growth, 16 h; growth inhibition, % (concentration not given with the values); 330,000 compounds, 0.54% hits; AID 1259309; in the data active means growth inhibition above about 68%;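 further: plate controls were untreated wells for no effect and antibiotic for full effect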
BH1578 lux ind = induces V. cholerae light production without autoinducers | activation, % at 18.7 µM | 350,000 compounds, 0.16% hits | AID 588436 | V. cholerae BH1578 lux reporter, luminescence, 6 h; in the data active means activation mostly above about 9.7%, no sharp cut-off
Sa RN4220 lethal = S. aureus RN4220 growth inhibition; OD600, 16 h; inhibition, % (concentration not given with the values); 330,000 compounds, 0.33% hits; in the data active means inhibition above about 85%;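 further: plate controls were untreated cells for no effect and reference antibiotic for full effect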
Mtb hypoxia rep = reduces hypoxia-regulated biosensor signal in M. tuberculosis; 300,000 compounds, 0.1% hits; fluorescence inhibition, % (concentration not given with the values); M. tuberculosis hypoxia-regulated fluorescent reporter, fluorescence; in the data active means fluorescence inhibition mostly above about 23%, no sharp cut-off; inactive means mostly below about 17%
An asterisk follows results filed as active; i = inactive; · = no result given; + = active, no number.

SMILES	CCHFV vOTU inh	PfHsp40 rescue	ugtP null kill	BH1578 lux ind	Sa RN4220 lethal	Mtb hypoxia rep
Nc1cc2nc3ccccc3oc-2cc1=O	27	376*	31	-1	38	·
CCCCn1c(=O)[nH]c(=O)c2c1nc(-c1ccc(-c3ccc(F)cc3)o1)n2C	-14	·	5	·	6	37*
CNC(=O)c1sc(-c2ccc(Cl)cc2)nc1C	-7	0	-6	i	11	8
CC1(C)CC(=O)C2=C(C1)N=c1sc(=Cc3ccc(F)c(F)c3)c(=O)n1C2c1ccc(F)cc1 (stereo not given)	·	·	-1	·	-11	·
NC(=O)CCC1NC(=O)C2CCCN2C(=O)c2cc([N+](=O)[O-])cc(F)c2NCCCC(C(N)=O)NC1=O (stereo not given)	·	·	-13	·	6	7
COc1ccc(Br)cc1CNC(=O)Nc1cccs1	3	1	87*	-1	91*	-16
CN(C)c1cccc(C(=O)NN=Cc2ccoc2)c1	·	·	-2	·	6	-12
CC(C)(C)C(O)C(Cc1ccccc1Cl)n1cncn1 (stereo not given)	-8	276*	9	0	8	11
O=C1/C(=C/c2cccs2)CCC/C1=C\c1cccs1	12	0	·	0	·	·
COc1cc(C(NC(C)=O)NC(C)=O)ccc1OCc1ccccc1	-8	-2	-3	i	4	17
CCc1ccc2c(c1)c1nnc(NN)nc1n2C	12	-1	·	1	·	·
Cc1cccc(N2CCN(C(=O)C3COc4ccccc4O3)CC2)c1C (stereo not given)	5	206*	2	i	-1	6
Cc1cc2ncn(/N=C/c3ccc([N+](=O)[O-])s3)c2cc1C	4	0	·	0	·	·
CN1CCC(=O)N(C(CO)Cc2ccccc2)CC1 (stereo not given)	·	·	-12	·	2	1
O=C(c1ccc(NC(=S)Nc2ccc(Cl)c(Cl)c2)cc1)N1CCCC1	4	0	100*	-1	101*	4
CSc1ccc(/C=N/NC(=O)c2ccc(-n3cnnn3)cc2)cc1	2	0	·	i	·	·
Cn1c(SCC(=O)NN=Cc2cc([N+](=O)[O-])ccc2O)nnc1-c1ccccc1	·	·	72	·	80	3
COc1ccc(-c2c(-c3ccc(S(C)(=O)=O)cc3)sc3ccc(OC)cc23)cc1	-8	1	·	i	·	·
COc1cccc(C(=O)NNC2=C(C(=O)C(F)(F)F)CCC2)c1	-8	-1	93*	0	-6	0
O=C(NC(=S)N(Cc1ccccc1)Cc1ccccc1)c1ccccc1F	6	1	94*	0	95*	-9
O=C1c2ccccc2NC(c2ccc(-c3cccs3)o2)N1O (stereo not given)	-68	58*	-35	i	8	12
O=C(CSc1ccc(-c2ccccn2)nn1)N1CCCCC1	-12	135*	·	3	·	·
COc1ccc(C=NN=Cc2ccc(OC)c(O)c2)cc1O	·	·	6	·	1	8
O=S(=O)(c1cccc(F)c1)N1CCN(c2ncnc3scc(-c4ccc(F)cc4)c23)CC1	-7	-1	99*	-6	97*	-4
CCCCCCCn1ccc(=N)cc1	7	0	5	2	1	·
SMILES	CCHFV vOTU inh	PfHsp40 rescue	ugtP null kill	BH1578 lux ind	Sa RN4220 lethal	Mtb hypoxia rep
CON=Cc1c(-c2ccccc2)nn(C)c1Cl	·	·	4	·	2	7
Cn1c(=O)c2c(nc(Br)n2CC=NNC(N)=S)n(C)c1=O	·	·	0	·	-2	-9
CCN(CC)c1ccc(/C=C/c2cccc[n+]2C)c(OC)c1	13	0	·	i	·	·
O=C(NN=C/C=C/c1cccc([N+](=O)[O-])c1)C(O)c1ccccc1 (stereo not given)	·	·	7	·	-2	11
O=C(Nc1ccc(Cl)c(Cl)c1)N1CCC(N2CCCCC2)CC1	1	0	-4	+	-15	9
CC(=O)OCC1=C(C(=O)O)N2C(=O)C(NC(=O)CCn3nc(C)c(Cl)c3C)C2SC1 (stereo not given)	3	0	99*	0	99*	·
O=C(COc1cccc2ccccc12)NN=Cc1ccccc1OCc1ccc(C(=O)O)cc1	·	·	-2	·	8	11
O=C(Nc1ccc(Nc2ccccc2)cc1)C(Cl)(Cl)Cl	2	33*	-4	0	-7	-1
O=S(=O)(Nc1ccc(NS(=O)(=O)c2ccccc2)c2ccccc12)c1ccccc1	24	·	·	i	·	·
COc1ccc(-c2c(-c3cc(OC)cc(OC)c3)sc3ccc(OC)cc23)cc1	2	-1	92*	i	-9	9
O=C(NN=Cc1cccc([N+](=O)[O-])c1)c1cc(-c2ccc3c(c2)OCO3)n[nH]1	·	·	1	·	0	-5
CCOc1ccc(-n2c(SCc3ccc([N+](=O)[O-])cc3)nnc2-c2ccccc2)cc1	-18	8	86*	i	59	5
O=c1c(Cl)c(Cl)cnn1Cc1nnc(-c2ccc(Cl)cc2)o1	-7	236*	-15	0	7	14
Cc1ccc(NC(=O)CN(C)C(=O)c2cccnc2Nc2cccc(C(F)(F)F)c2)cc1	12	567*	12	i	32	11
O=C1c2ccccc2NC(c2ccc([N+](=O)[O-])cc2)N1O (stereo not given)	-3	37*	3	-1	8	2
CCn1c(SCC(=O)NC(C)C)nnc1-c1cccs1	0	0	·	17*	·	·
Cc1ccc(-c2cc3ccccc3nc2N2CCOCC2)cc1	-9	12	91*	0	-3	-2
CC(C)(C)C1C=C(C(=O)Nc2ccccc2)OC(OCc2ccc(CO)cc2)C1 (stereo not given)	·	·	8	·	3	9
Cc1ccc(NS(=O)(=O)c2ccc(NC(=O)C(C)Sc3ccc(Cl)cc3)cc2)c(C)c1 (stereo not given)	7	93*	-27	i	-10	4
CC1(C)C(=S)N(Cc2ccccc2)c2ccccc21	-10	-1	86*	i	-4	15
COc1cccc(C=NNC(=O)c2c(-c3ccccc3)noc2C)c1O	·	·	-1	·	-4	·
O=c1c(-c2c(O)cc(O)c3c(=O)cc(-c4ccc(O)cc4)oc23)c(-c2ccc(O)cc2)oc2cc(O)cc(O)c12	18	105*	14	0	-2	·
COc1ccc(C2/C=C\CN(C(=O)Nc3ccc(C(F)(F)F)cc3)CC(=O)N2Cc2ccc(F)cc2)cc1 (stereo not given)	·	93*	·	i	·	·
COC(=O)c1ccc(/C=C/c2ccc3cccc(OC(C)=O)c3n2)cc1	16	140*	-13	0	-3	0
Cc1ccc(C(c2c(NC(=O)c3ccco3)sc(C)c2C)N2CCOCC2)cc1 (stereo not given)	-4	·	·	-1	·	·
CCCc1ccc2oc(C(=O)NCCc3nc(C(=O)OCC)cs3)c(C)c2c1	29	40*	-2	-1	-3	3
Clc1ccccc1NN=Cc1ccc2c(c1)OCO2	·	·	-1	·	-6	-7
NS(=O)(=O)c1ccc(NC(=S)NC2CCCCC2)cc1	8	0	1	0	-2	2
